Reference: PubChem BioAssay AID720519 (National Center for Advancing Translational Sciences (NCATS), 2013)
Inconclusive results are not listed. The source made the active and inactive calls. Calls come from the whole dose curve; as a rule, active = well fitted activation curve with a large enough effect; inconclusive = small, poorly fitted or top-dose-only effect; inactive = flat fitted curve, though single readings scatter.

experiment: qHTS for Inhibitors of Cell Surface uPA Generation: Confirmatory Assay for Cherry-picked Compounds; details: cell surface uPA activity generation, qHTS confirmation; series mostly up to 115 µM
Method in brief: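 RAW 264.7 cells at 4000/well, incubated overnight, then treated with compounds. After 24 h at 37 C, viability was read by ATPlite luminescence. An increase in signal indicates blocked uPA-dependent LF entry.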
Potency is the fitted concentration of half-maximal effect.

Potency, active:
CC1=CC(C)(C)N2C(=O)C3(NCCc4c3[nH]c3ccccc43)c3cc(C)cc1c32 (stereo not drawn) 2.33 µM

Potency, inactive:
O=C(NCc1ccc(F)cc1)c1cc(S(=O)(=O)N2CCCCC2)ccc1N1CCOCC1
Cc1ccc(NC(=O)CSc2nncn2N)cc1C
CC(C(=O)Nc1nccs1)c1ccc([N+](=O)[O-])cc1 (stereo not drawn)
O=C(C[C@@H]1C/C=C\C[C@H](Cc2ccc(F)cc2)C(=O)OC[C@H]2CCCN2C1=O)N[C@H](CO)Cc1ccccc1
CCCS(=O)(=O)c1ccc(COC(=O)Cc2ccc([N+](=O)[O-])cc2)cc1
COc1cc(C(=O)N/N=C(\Cc2ncc[nH]2)c2ccccc2)cc(OC)c1OC
COc1ccc(N2CCN(C3CCN(S(=O)(=O)c4ccc(F)cc4)CC3)CC2)cc1
CCn1c(=O)cc(C(=O)OC)sc1=Nc1ccc(F)c(F)c1
Cc1cccc(Nc2ccc(NCc3ccccc3)nn2)c1
CCS(=O)(=O)N1CCC(C(=O)NCc2ccc(OC)cc2OC)CC1
COC(=O)/C(C#N)=C/c1c(N2CCN(c3ccccc3)CC2)nc2c(C)cccn2c1=O
COc1ccc(C2NC(=O)CCC2[N+](=O)[O-])c(OC)c1OC (stereo not drawn)
CCOC(=O)C1=CC[C@@H](c2cc3ccc(OC)cc3n2C)N(S(=O)(=O)c2ccc(C)cc2)[C@H]1C(=O)OCC
COc1ccc(NS(=O)(=O)c2cc(NS(=O)(=O)c3cc(C(=O)O)ccc3OC)ccc2C)cc1
CCOc1cc(C(=S)N2CCOCC2)ccc1OC(=O)c1cccc(C)c1
CC(=O)NS(=O)(=O)c1ccc(NC(=O)c2cccc(OCc3c(C)noc3C)c2)cc1
Cc1cc(C)c(NC(=O)Cn2nnc(C(=O)NCc3ccc4c(c3)OCO4)c2N)c(C)c1
CSc1ccccc1OCc1cc(C(=O)NCCCn2nc(C)cc2C)no1
CSc1nc(-c2ccccc2)nc(C(Cl)Cl)n1
O=C(/C=C/c1ccc(O)c(O)c1)O[C@@H]1C[C@](O)(C(=O)O)C[C@@H](O)[C@H]1O
CN(Cc1ccc(C(C)(C)C)cc1)C(=O)Cc1ccc(S(=O)(=O)N2CCOCC2)s1
CCOCCOc1cc(NCc2ccccc2)c2ncn(C(C)C)c2c1
NC(=O)c1cc2ccncc2c2ccccc12
Cc1ccc(Cl)cc1NC(=O)c1ccccc1OCC(=O)N1CCOCC1
COCCN1C(=O)C(=O)/C(=C(/O)c2ccc(S(=O)(=O)N3CCOCC3)cc2)C1c1cccc([N+](=O)[O-])c1 (stereo not drawn)
Cc1c(C(=O)N2CCN(S(=O)(=O)c3cccs3)CC2)oc2ccc(F)cc12
COc1ccc(NC(=O)c2nn(C)c3c2CS(=O)(=O)c2ccccc2-3)cc1
CCCOc1ccc(CC2CCC(=O)NC2=O)cc1 (stereo not drawn)
COc1ccc(CCNC(=O)CSc2nc(N)c3c(C)c(C)oc3n2)cc1OC
COc1ccc(CCN=c2c([N+](=O)[O-])nn(-c3cccc(C)c3)n2O)cc1OC
CN(CC(=O)NCCCn1ccnc1)S(=O)(=O)c1ccc(Cl)cc1
CCN(CC(=O)Nc1c(F)cccc1F)C(=O)c1ccc(-c2ccc(C(C)=O)cc2)o1
Nc1nc2ccc(Br)cc2o1
COc1ccc(NC(=O)CCNS(=O)(=O)c2ccccc2F)cc1S(=O)(=O)N1CCOCC1
CC1Cc2nc(SCC(=O)Nc3ccc4c(c3)OCO4)n(-c3ccc(F)cc3)c(=O)c2S1 (stereo not drawn)
Cn1c(C2CCCCC2)nc2cc(N)ccc21
CCOC(=O)Cn1c(=O)cc(C)c2cccc(C)c21
